# Results reported in paper PMC11006913.
# How the values were obtained:
# Test in all cases: PBM; 200 nM protein, PBS
# Conditions in all cases: dsDNA, one strand shown
# HOXB4 [1] = target: HOXB4 (Homo sapiens, UniProt P17483 148-234)
# HOXA7 [2] = target: HOXA7 (Homo sapiens, UniProt P31268 116-202)
# HOXC10 [3] = target: HOXC10 (Homo sapiens, UniProt Q9NYD6 254-340)
# HOXB4 [4] = target: HOXB4 (Homo sapiens, UniProt P17483 148-234, V174I)
# HOXC10 [5] = target: HOXC10 (Homo sapiens, UniProt Q9NYD6 254-340, K271E)
# Sequence of HOXC10 (Homo sapiens, UniProt Q9NYD6 254-340, K271E) (Q9NYD6 254-340 K271E): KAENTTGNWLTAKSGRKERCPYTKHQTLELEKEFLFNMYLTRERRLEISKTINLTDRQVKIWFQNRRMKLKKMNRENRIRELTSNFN
# HOXA7 [6] = target: HOXA7 (Homo sapiens, UniProt P31268 116-202, W177C)
# Sequence of HOXA7 (Homo sapiens, UniProt P31268 116-202, W177C) (P31268 116-202 W177C): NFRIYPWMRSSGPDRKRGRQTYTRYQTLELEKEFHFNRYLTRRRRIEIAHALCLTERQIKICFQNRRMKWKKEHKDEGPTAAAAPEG
# HOXA4 [7] = target: HOXA4 (Homo sapiens, UniProt Q00056 201-287, W262R)
# Sequence of HOXA4 (Homo sapiens, UniProt Q00056 201-287, W262R) (Q00056 201-287 W262R): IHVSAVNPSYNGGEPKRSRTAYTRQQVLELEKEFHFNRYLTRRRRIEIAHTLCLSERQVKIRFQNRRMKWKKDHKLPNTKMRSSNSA
# HOXA2 [8] = target: HOXA2 (Homo sapiens, UniProt O43364 129-215, R185T)
# Sequence of HOXA2 (Homo sapiens, UniProt O43364 129-215, R185T) (O43364 129-215 R185T): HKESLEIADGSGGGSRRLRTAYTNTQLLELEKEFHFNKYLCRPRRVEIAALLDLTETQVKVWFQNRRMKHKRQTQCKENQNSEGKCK
# HOXA4 [9] = target: HOXA4 (Homo sapiens, UniProt Q00056 201-287, R217L)
# Sequence of HOXA4 (Homo sapiens, UniProt Q00056 201-287, R217L) (Q00056 201-287 R217L): as the sequence (Q00056 201-287 W262R) above, with R17L, R62W counted along it
# HOXA2 [10] = target: HOXA2 (Homo sapiens, UniProt O43364 129-215, R185K)
# Sequence of HOXA2 (Homo sapiens, UniProt O43364 129-215, R185K) (O43364 129-215 R185K): as the sequence (O43364 129-215 R185T) above, with T57K counted along it
# HOXA4 [11] = target: HOXA4 (Homo sapiens, UniProt Q00056 201-287)
# Sequence of HOXA4 (Homo sapiens, UniProt Q00056 201-287) (Q00056 201-287): as the sequence (Q00056 201-287 W262R) above, with R62W counted along it
# VAX1 = VAX1 (Homo sapiens, UniProt Q5SQQ9 86-172, T142I)
# Sequence of VAX1 (Q5SQQ9 86-172 T142I): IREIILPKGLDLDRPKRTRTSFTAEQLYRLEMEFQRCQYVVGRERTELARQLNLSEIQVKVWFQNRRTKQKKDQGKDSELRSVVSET
# HOXA2 [12] = target: HOXA2 (Homo sapiens, UniProt O43364 129-215, Y150S)
# Sequence of HOXA2 (Homo sapiens, UniProt O43364 129-215, Y150S) (O43364 129-215 Y150S): as the sequence (O43364 129-215 R185T) above, with Y22S, T57R counted along it
# HOXA4 [13] = target: HOXA4 (Homo sapiens, UniProt Q00056 201-287, W262F)
# Sequence of HOXA4 (Homo sapiens, UniProt Q00056 201-287, W262F) (Q00056 201-287 W262F): as the sequence (Q00056 201-287 W262R) above, with R62F counted along it
# HOXA2 [14] = target: HOXA2 (Homo sapiens, UniProt O43364 129-215)
# Sequence of HOXA2 (Homo sapiens, UniProt O43364 129-215) (O43364 129-215): as the sequence (O43364 129-215 R185T) above, with T57R counted along it
# HOXC9 [15] = target: HOXC9 (Homo sapiens, UniProt P31274 178-260, K195R)
# Sequence of HOXC9 (Homo sapiens, UniProt P31274 178-260, K195R) (P31274 178-260 K195R): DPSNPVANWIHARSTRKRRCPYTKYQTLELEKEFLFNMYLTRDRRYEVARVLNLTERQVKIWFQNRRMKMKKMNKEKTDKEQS
# HOXC9 [16] = target: HOXC9 (Homo sapiens, UniProt P31274 178-260)
# Sequence of HOXC9 (Homo sapiens, UniProt P31274 178-260) (P31274 178-260): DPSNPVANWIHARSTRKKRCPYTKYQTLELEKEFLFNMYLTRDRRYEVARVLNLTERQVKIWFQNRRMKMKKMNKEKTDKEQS
# MSX2 [17] = target: MSX2 (Homo sapiens, UniProt P35548 130-214, R199I)
# Sequence of MSX2 (Homo sapiens, UniProt P35548 130-214, R199I) (P35548 130-214 R199I): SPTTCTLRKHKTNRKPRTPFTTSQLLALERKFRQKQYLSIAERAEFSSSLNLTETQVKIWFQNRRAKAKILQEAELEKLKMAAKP
# HOXD13 [18] = target: HOXD13 (Homo sapiens, UniProt P35453 263-343, T313R)
# Sequence of HOXD13 (Homo sapiens, UniProt P35453 263-343, T313R) (P35453 263-343 T313R): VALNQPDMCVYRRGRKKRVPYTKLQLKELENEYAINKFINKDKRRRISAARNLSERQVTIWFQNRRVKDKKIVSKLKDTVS
# HOXC9 [19] = target: HOXC9 (Homo sapiens, UniProt P31274 178-260, R193K)
# Sequence of HOXC9 (Homo sapiens, UniProt P31274 178-260, R193K) (P31274 178-260 R193K): as the sequence (P31274 178-260) above, with R16K counted along it
# HOXD13 [20] = target: HOXD13 (Homo sapiens, UniProt P35453 263-343)
# Sequence of HOXD13 (Homo sapiens, UniProt P35453 263-343) (P35453 263-343): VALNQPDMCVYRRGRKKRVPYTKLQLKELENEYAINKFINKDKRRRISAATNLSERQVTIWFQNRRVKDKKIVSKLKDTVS
# MSX2 [21] = target: MSX2 (Homo sapiens, UniProt P35548 130-214)
# Sequence of MSX2 (Homo sapiens, UniProt P35548 130-214) (P35548 130-214): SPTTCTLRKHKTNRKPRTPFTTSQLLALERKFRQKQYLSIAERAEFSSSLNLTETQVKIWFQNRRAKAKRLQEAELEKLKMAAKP
# HOXD13 [22] = target: HOXD13 (Homo sapiens, UniProt P35453 263-343, T313A)
# Sequence of HOXD13 (Homo sapiens, UniProt P35453 263-343, T313A) (P35453 263-343 T313A): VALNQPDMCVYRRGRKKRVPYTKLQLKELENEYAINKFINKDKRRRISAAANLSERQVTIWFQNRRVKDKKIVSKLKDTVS
# HOXC9 [23] = target: HOXC9 (Homo sapiens, UniProt P31274 178-260, R222W)
# Sequence of HOXC9 (Homo sapiens, UniProt P31274 178-260, R222W) (P31274 178-260 R222W): as the sequence (P31274 178-260) above, with R45W counted along it
# MSX2 [24] = target: MSX2 (Homo sapiens, UniProt P35548 130-214, F161Y)
# Sequence of MSX2 (Homo sapiens, UniProt P35548 130-214, F161Y) (P35548 130-214 F161Y): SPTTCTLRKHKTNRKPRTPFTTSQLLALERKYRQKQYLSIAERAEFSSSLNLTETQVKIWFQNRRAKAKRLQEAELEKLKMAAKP
# ALX1 [25] = target: ALX1 (Homo sapiens, UniProt Q15699 118-204, L144V)
# Sequence of ALX1 (Homo sapiens, UniProt Q15699 118-204, L144V) (Q15699 118-204 L144V): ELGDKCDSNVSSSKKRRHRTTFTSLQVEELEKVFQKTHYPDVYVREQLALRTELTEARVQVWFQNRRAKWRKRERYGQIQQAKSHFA
# ALX1 [26] = target: ALX1 (Homo sapiens, UniProt Q15699 118-204, L144R)
# Sequence of ALX1 (Homo sapiens, UniProt Q15699 118-204, L144R) (Q15699 118-204 L144R): as the sequence (Q15699 118-204 L144V) above, with V27R counted along it
# ALX1 [27] = target: ALX1 (Homo sapiens, UniProt Q15699 118-204)
# Sequence of ALX1 (Homo sapiens, UniProt Q15699 118-204) (Q15699 118-204): as the sequence (Q15699 118-204 L144V) above, with V27L counted along it
# Sequence of HOXB4 (Homo sapiens, UniProt P17483 148-234) (P17483 148-234): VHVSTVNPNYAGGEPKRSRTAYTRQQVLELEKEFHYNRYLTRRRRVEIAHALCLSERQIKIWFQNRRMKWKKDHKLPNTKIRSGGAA
# Sequence of HOXB4 (Homo sapiens, UniProt P17483 148-234, V174I) (P17483 148-234 V174I): as the sequence (P17483 148-234) above, with V27I counted along it
# Sequence of HOXA7 (Homo sapiens, UniProt P31268 116-202) (P31268 116-202): as the sequence (P31268 116-202 W177C) above, with C62W counted along it
# Sequence of HOXC10 (Homo sapiens, UniProt Q9NYD6 254-340) (Q9NYD6 254-340): as the sequence (Q9NYD6 254-340 K271E) above, with E18K counted along it
sequence,measurement,setting,value
ACCGTGGG,binding signal,HOXB4 [1],"7.69 upbm affinity estimate (log intensity, higher = more binding, comparable within an allelic series)"
same,binding signal,HOXA7 [2],"8.39 upbm affinity estimate (log intensity, higher = more binding, comparable within an allelic series)"
same,binding signal,HOXC10 [3],"10.1 upbm affinity estimate (log intensity, higher = more binding, comparable within an allelic series)"
same,binding signal,HOXB4 [4],"7.68 upbm affinity estimate (log intensity, higher = more binding, comparable within an allelic series)"
same,binding signal,HOXC10 [5],"10 upbm affinity estimate (log intensity, higher = more binding, comparable within an allelic series)"
same,binding signal,HOXA7 [6],"8.44 upbm affinity estimate (log intensity, higher = more binding, comparable within an allelic series)"
GTTCATTA,binding signal,HOXB4 [1],"13 upbm affinity estimate (log intensity, higher = more binding, comparable within an allelic series)"
same,binding signal,HOXA7 [2],"10.2 upbm affinity estimate (log intensity, higher = more binding, comparable within an allelic series)"
same,binding signal,HOXB4 [4],"13.6 upbm affinity estimate (log intensity, higher = more binding, comparable within an allelic series)"
same,binding signal,HOXA7 [6],"8.87 upbm affinity estimate (log intensity, higher = more binding, comparable within an allelic series)"
ATAATGAT,binding signal,HOXB4 [1],"13.2 upbm affinity estimate (log intensity, higher = more binding, comparable within an allelic series)"
same,binding signal,HOXA4 [7],"10.6 upbm affinity estimate (log intensity, higher = more binding, comparable within an allelic series)"
same,binding signal,HOXA2 [8],"12.1 upbm affinity estimate (log intensity, higher = more binding, comparable within an allelic series)"
same,binding signal,HOXA4 [9],"12.2 upbm affinity estimate (log intensity, higher = more binding, comparable within an allelic series)"
same,binding signal,HOXB4 [4],"13.8 upbm affinity estimate (log intensity, higher = more binding, comparable within an allelic series)"
same,binding signal,HOXA2 [10],"13.1 upbm affinity estimate (log intensity, higher = more binding, comparable within an allelic series)"
same,binding signal,HOXA4 [11],"13.9 upbm affinity estimate (log intensity, higher = more binding, comparable within an allelic series)"
same,binding signal,VAX1,"12.3 upbm affinity estimate (log intensity, higher = more binding, comparable within an allelic series)"
same,binding signal,HOXA2 [12],"10.9 upbm affinity estimate (log intensity, higher = more binding, comparable within an allelic series)"
same,binding signal,HOXA4 [13],"11.5 upbm affinity estimate (log intensity, higher = more binding, comparable within an allelic series)"
same,binding signal,HOXA2 [14],"12.1 upbm affinity estimate (log intensity, higher = more binding, comparable within an allelic series)"
ACCTCTCG,binding signal,HOXB4 [1],"7.54 upbm affinity estimate (log intensity, higher = more binding, comparable within an allelic series)"
same,binding signal,HOXA4 [7],"9.8 upbm affinity estimate (log intensity, higher = more binding, comparable within an allelic series)"
same,binding signal,HOXA4 [9],"9.73 upbm affinity estimate (log intensity, higher = more binding, comparable within an allelic series)"
same,binding signal,HOXB4 [4],"7.48 upbm affinity estimate (log intensity, higher = more binding, comparable within an allelic series)"
same,binding signal,HOXA4 [11],"9.69 upbm affinity estimate (log intensity, higher = more binding, comparable within an allelic series)"
same,binding signal,HOXA4 [13],"9.82 upbm affinity estimate (log intensity, higher = more binding, comparable within an allelic series)"
CGAGGCAC,binding signal,HOXB4 [1],"7.73 upbm affinity estimate (log intensity, higher = more binding, comparable within an allelic series)"
same,binding signal,HOXC9 [15],"9.69 upbm affinity estimate (log intensity, higher = more binding, comparable within an allelic series)"
same,binding signal,HOXB4 [4],"7.43 upbm affinity estimate (log intensity, higher = more binding, comparable within an allelic series)"
same,binding signal,HOXC9 [16],"9.79 upbm affinity estimate (log intensity, higher = more binding, comparable within an allelic series)"
same,binding signal,MSX2 [17],"9.52 upbm affinity estimate (log intensity, higher = more binding, comparable within an allelic series)"
same,binding signal,HOXD13 [18],"9.57 upbm affinity estimate (log intensity, higher = more binding, comparable within an allelic series)"
same,binding signal,HOXC9 [19],"9.72 upbm affinity estimate (log intensity, higher = more binding, comparable within an allelic series)"
same,binding signal,HOXD13 [20],"9.71 upbm affinity estimate (log intensity, higher = more binding, comparable within an allelic series)"
same,binding signal,MSX2 [21],"9.5 upbm affinity estimate (log intensity, higher = more binding, comparable within an allelic series)"
same,binding signal,HOXD13 [22],"9.78 upbm affinity estimate (log intensity, higher = more binding, comparable within an allelic series)"
same,binding signal,HOXC9 [23],"9.7 upbm affinity estimate (log intensity, higher = more binding, comparable within an allelic series)"
same,binding signal,MSX2 [24],"9.56 upbm affinity estimate (log intensity, higher = more binding, comparable within an allelic series)"
GGCCCCCA,binding signal,HOXB4 [1],"7.76 upbm affinity estimate (log intensity, higher = more binding, comparable within an allelic series)"
same,binding signal,HOXA4 [7],"9.68 upbm affinity estimate (log intensity, higher = more binding, comparable within an allelic series)"
same,binding signal,HOXA4 [9],"9.68 upbm affinity estimate (log intensity, higher = more binding, comparable within an allelic series)"
same,binding signal,HOXB4 [4],"7.77 upbm affinity estimate (log intensity, higher = more binding, comparable within an allelic series)"
same,binding signal,ALX1 [25],"6.64 upbm affinity estimate (log intensity, higher = more binding, comparable within an allelic series)"
same,binding signal,ALX1 [26],"6.56 upbm affinity estimate (log intensity, higher = more binding, comparable within an allelic series)"
same,binding signal,HOXA4 [11],"9.71 upbm affinity estimate (log intensity, higher = more binding, comparable within an allelic series)"
same,binding signal,ALX1 [27],"6.65 upbm affinity estimate (log intensity, higher = more binding, comparable within an allelic series)"
same,binding signal,HOXA4 [13],"9.82 upbm affinity estimate (log intensity, higher = more binding, comparable within an allelic series)"
